This is an account of results in PubChem BioAssay (EPA / NIEHS).

Records with an inconclusive call do not appear. Active and inactive are the calls of the source. The calls were made as follows, unless noted: active = hit-call score of the fitted dose curve at least 0.9, where 1 is the maximum; inactive = score below 0.9. Peptide text beside a SMILES is read from it.

The nature of experiment [1]: ATG_TCF_b_cat_CIS: Attagene CIS-FACTORIAL HepG2 Assay for human T-Cell-Factor with beta-catenin (TCF/b-cat) (AID 2282965). The conditions noted are these: HepG2 TCF/beta-catenin cis-reporter transcription, actives raise or lower the signal. The method, boiled down:
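Endogenous TCF/LEF activity read as reporter transcript level via RT-PCR and capillary electrophoresis fluorescence in transfected HepG2, 24 h exposure; gain or loss of signal fitted against DMSO controls.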

A short description of experiment [2]: ATG_TAL_CIS: Attagene CIS-FACTORIAL HepG2 Assay for human TAL Basal Promoter (AID 2282966).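 Also: background control endpoint measuring basal TAL promoter reporter mRNA not a specific factor.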 The conditions noted are these: HepG2 Attagene cis-factorial TAL promoter reporter; actives raise or lower the signal. Put shortly: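 After 24 hours of chemical exposure, transfected HepG2 cells yielded RNA that was converted to 6-FAM-labelled, HpaI-digested reporter fragments for capillary electrophoresis. Values derive from bidirectional fitting against DMSO controls.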

Experiment [3] is described as follows: ATG_TGFb_CIS: Attagene CIS-FACTORIAL HepG2 Assay for human Transforming Growth Factor (TGF) (AID 2282967). The conditions noted are these: HepG2 Attagene CIS TGFb reporter, mRNA transcription; actives raise or lower the signal. Put shortly: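 Transcript-level reporter readout: HepG2 transfectants, 24 h exposure, RNA to cDNA, reporter-specific PCR, fluorescent primer extension, capillary sizing against ROX standards. Gain- or loss-of-signal relative to DMSO.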

For experiment [4], the target named is Estrogen receptor (Homo sapiens) (UniProt P03372). Description: ATG_ERa_TRANS: Attagene TRANS-FACTORIAL HepG2 Assay for human Estrogen Receptor alpha (ERa) (AID 2282970; active = hit-call score of the fitted dose curve at least 0.9, where 1 is the maximum). The conditions noted are these: HepG2 Attagene TRANS ERa GAL4 reporter, mRNA. The method, boiled down: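 Liver-derived HepG2 cells expressing chimeric nuclear receptor-Gal4 proteins from transient transfection were exposed for 24 hours. Gain of reporter mRNA signal versus DMSO, read by capillary electrophoresis of FAM-labelled PCR products, was recorded.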

Experiment [5] addresses Steroid hormone receptor ERR1 (Homo sapiens) (UniProt P11474). The experiment can be described thus: ATG_ERRa_TRANS: Attagene TRANS-FACTORIAL HepG2 Assay for human Estrogen-Related Receptor alpha (ERRa) (AID 2282971; active = hit-call score of the fitted dose curve at least 0.9, where 1 is the maximum). The conditions noted are these: HepG2 Attagene TRANS reporter, ERRa transactivation. Put shortly: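 Reporter transcript induction was quantified by RT-PCR and capillary electrophoresis of FAM-labelled, HpaI-cut products after 24 h treatment of HepG2 cells carrying transiently transfected GAL4-UAS reporter units and an exogenous ERRa-Gal4 fusion; activity scored as increase over DMSO.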

For experiment [6], the target named is X-box-binding protein 1 (Homo sapiens) (UniProt P17861). The experiment can be described thus: ATG_Xbp1_CIS: Attagene CIS-FACTORIAL HepG2 Assay for human X-box Binding Protein 1 (XBP1) (AID 2282972). The conditions noted are these: HepG2 XBP1 cis-element reporter, Attagene multiplex; actives raise or lower the signal. Put shortly:
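Read-out: fluorescent reporter mRNA fragments resolved by capillary electrophoresis after RT-PCR. Human HepG2 liver cells carried transfected cis-promoter reporter units and were exposed to chemicals for 24 hours. Gain or loss of signal fitted relative to DMSO baseline.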

The nature of experiment [7]: ATG_M_19_TRANS: Attagene TRANS-FACTORIAL HepG2 Assay for M19 Transcription Factor (Internal Marker) (AID 2282974; active = hit-call score of the fitted dose curve at least 0.9, where 1 is the maximum). The conditions noted are these: HepG2 Attagene TRANS-FACTORIAL M19 internal marker reporter. Put shortly:
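HepG2 cells transiently transfected with multiple GAL4-UAS reporter transcription units were exposed to chemicals for 24 h. Reporter mRNA was read by RT-PCR, 6-FAM primer extension, HpaI digestion and capillary electrophoresis; gain of signal fitted relative to DMSO.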

Experiment [8] is described as follows: ATG_GAL4_TRANS: Attagene TRANS-FACTORIAL HepG2 Assay for GAL4 (Internal Marker) (AID 2282976; active = hit-call score of the fitted dose curve at least 0.9, where 1 is the maximum). The conditions noted are these: HepG2 Attagene TRANS GAL4 internal marker reporter. Put shortly: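 First, HepG2 cells were transfected with reporter units under GAL4-UAS control. Next, they were treated with chemical for 24 h. Finally, RNA was reverse-transcribed, PCR-amplified, FAM-labelled and resolved by capillary electrophoresis, with induction scored against DMSO.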

Experiment [9] deals with Nuclear receptor subfamily 1 group I member 3 (Homo sapiens) (UniProt Q14994). The experiment can be described thus: ATG_CAR_TRANS: Attagene TRANS-FACTORIAL HepG2 Assay for human Constitutive Androstane Receptor (CAR) (AID 2282969; active = hit-call score of the fitted dose curve at least 0.9, where 1 is the maximum;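 also: activators raise reporter mRNA above DMSO so AC50 marks induction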). The conditions noted are these: HepG2 Attagene TRANS-FACTORIAL CAR reporter. Put shortly: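 Signal is reporter mRNA induction relative to DMSO, measured 24 h after dosing by RT-PCR with fluorescent primer extension and capillary electrophoresis. Human HepG2 liver cells carried transiently transfected chimeric NR-Gal4/GAL4-UAS reporter constructs.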
Chain of Nuclear receptor subfamily 1 group I member 3 (Homo sapiens) (Q14994 whole entry, looked up, the tested form may be a part): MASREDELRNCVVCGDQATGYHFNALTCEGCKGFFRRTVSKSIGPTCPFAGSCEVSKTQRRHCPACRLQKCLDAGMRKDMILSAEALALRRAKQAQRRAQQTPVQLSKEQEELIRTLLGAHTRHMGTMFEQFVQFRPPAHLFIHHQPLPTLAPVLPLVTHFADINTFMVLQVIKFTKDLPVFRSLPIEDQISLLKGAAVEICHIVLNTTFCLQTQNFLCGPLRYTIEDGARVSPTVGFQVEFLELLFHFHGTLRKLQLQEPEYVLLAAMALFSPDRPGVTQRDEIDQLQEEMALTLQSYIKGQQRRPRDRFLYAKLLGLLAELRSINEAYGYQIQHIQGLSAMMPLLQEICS

Chain of X-box-binding protein 1 (Homo sapiens) (P17861 whole entry, looked up, the tested form may be a part): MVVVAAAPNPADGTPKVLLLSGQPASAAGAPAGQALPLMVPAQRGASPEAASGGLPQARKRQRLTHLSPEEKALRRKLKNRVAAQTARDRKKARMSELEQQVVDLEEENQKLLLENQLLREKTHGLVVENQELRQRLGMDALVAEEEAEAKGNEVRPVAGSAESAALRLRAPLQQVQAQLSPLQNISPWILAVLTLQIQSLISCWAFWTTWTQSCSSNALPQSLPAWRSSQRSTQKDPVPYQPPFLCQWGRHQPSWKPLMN
Chain of Estrogen receptor (Homo sapiens) (P03372 whole entry, looked up, the tested form may be a part): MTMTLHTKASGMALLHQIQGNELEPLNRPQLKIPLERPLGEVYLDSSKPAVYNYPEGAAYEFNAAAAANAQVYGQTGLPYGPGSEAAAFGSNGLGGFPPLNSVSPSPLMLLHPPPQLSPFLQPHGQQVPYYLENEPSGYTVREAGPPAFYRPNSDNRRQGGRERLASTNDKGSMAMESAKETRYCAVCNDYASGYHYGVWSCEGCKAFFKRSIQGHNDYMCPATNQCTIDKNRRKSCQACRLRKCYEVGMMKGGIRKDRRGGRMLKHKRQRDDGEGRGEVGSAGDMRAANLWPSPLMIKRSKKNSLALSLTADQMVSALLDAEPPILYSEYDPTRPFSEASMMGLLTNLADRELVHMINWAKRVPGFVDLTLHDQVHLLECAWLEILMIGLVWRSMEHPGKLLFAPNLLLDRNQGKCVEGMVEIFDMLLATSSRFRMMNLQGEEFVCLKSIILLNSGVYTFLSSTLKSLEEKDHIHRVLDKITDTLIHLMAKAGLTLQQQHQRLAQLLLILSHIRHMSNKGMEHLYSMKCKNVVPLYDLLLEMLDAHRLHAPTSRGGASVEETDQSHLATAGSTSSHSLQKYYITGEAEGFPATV
Chain of Steroid hormone receptor ERR1 (Homo sapiens) (P11474 whole entry, looked up, the tested form may be a part): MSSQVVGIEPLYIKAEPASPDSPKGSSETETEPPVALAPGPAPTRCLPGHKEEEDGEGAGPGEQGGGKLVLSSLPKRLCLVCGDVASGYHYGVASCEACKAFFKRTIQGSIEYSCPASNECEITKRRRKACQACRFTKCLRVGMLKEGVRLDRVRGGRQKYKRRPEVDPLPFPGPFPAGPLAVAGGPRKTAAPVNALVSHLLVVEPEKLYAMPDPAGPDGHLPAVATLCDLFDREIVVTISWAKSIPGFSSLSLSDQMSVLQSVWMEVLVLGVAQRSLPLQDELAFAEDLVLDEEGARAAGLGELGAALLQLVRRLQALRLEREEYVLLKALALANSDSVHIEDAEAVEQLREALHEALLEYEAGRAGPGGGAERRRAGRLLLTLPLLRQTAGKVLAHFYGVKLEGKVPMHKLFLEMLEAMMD

For `CCC(=O)C1CC(C(C)C)CC=C1C` (configuration not stated), the outcome in experiment [1], in experiment [2], in [3], in [4], in experiment [5] and in experiment [6] was inactive.
Take `CC(C)=CCl`: the call in experiment [1], in [2], in [3], in [4] and in experiment [6] was inactive.
For the molecule `Cc1noc(NS(=O)(=O)c2ccc(N)cc2)c1C`, the call in experiment [1], in [2], in experiment [3], in experiment [4] and in experiment [6] was inactive.
Regarding `NNS(=O)(=O)c1ccc(Oc2ccc(S(=O)(=O)NN)cc2)cc1`, the molecule was classed as inactive in experiment [1], in experiment [2], in experiment [3], in experiment [4], in experiment [5] and in [6]. The outcome in [7] and in experiment [8] was inactive.
For the molecule `CCCCCOC(=O)CCCCC`, the result in experiment [1], in [2], in [3], in experiment [4], in experiment [5] and in experiment [6] was inactive. In addition, in experiment [7], the result was inactive.
For the molecule `O=C(O)CCCC(=O)O`, the outcome in experiment [1], in experiment [2], in experiment [3], in experiment [4] and in experiment [6] was inactive.
`CC=C(C)C(C)=O`: the molecule was called inactive in experiment [1], in experiment [2], in experiment [3], in experiment [9], in [6] and in [8].
With `O=C(Cl)c1c(Cl)c(Cl)c(C(=O)Cl)c(Cl)c1Cl`, the molecule was classed as inactive in [1], in experiment [2], in experiment [4], in experiment [5], in experiment [6] and in [8]. Moreover, the AC50 in [3] is 0.74 µM (active).
Take `CC(=O)OCC=C(C)C`: the result in [1], in experiment [2], in [3], in experiment [9], in experiment [4] and in [6] was inactive. For the same molecule, the molecule was classed as inactive in experiment [7].
Take `O=C(OCCc1ccccc1)c1ccccc1`: the call in experiment [1], in [2], in experiment [3], in [9], in experiment [4] and in experiment [6] was inactive. Further, in experiment [7], the result was inactive.
As for `Cc1ccc(C)c(OCCCC(C)(C)C(=O)O)c1`, the call in experiment [1], in [2], in [3] and in [6] was inactive. In experiment [4], the AC50 was 20.2 µM (active).
`O=C(O)CC(C(=O)O)S(=O)(=O)O` (configuration not stated): the result in [1], in [2], in experiment [3], in [9], in experiment [6] and in experiment [7] was inactive. For the same molecule, the result in experiment [8] was inactive.
Consider `c1ccc2cnccc2c1`, for which the molecule was called inactive in experiment [1], in [2], in experiment [3], in experiment [4], in experiment [5] and in experiment [6]. Besides, the molecule was classed as inactive in experiment [7].
As for `CCNc1nc(NC(C)(C)C)nc(OC)n1`, the outcome in experiment [1], in experiment [2], in experiment [3], in experiment [9], in experiment [4] and in experiment [7] was inactive. For the same molecule, the molecule was classed as inactive in experiment [8].
As to `C=CCCCCCCCCOC(C)=O`, the outcome in experiment [1], in experiment [2], in [3], in experiment [4], in [5] and in experiment [6] was inactive. For the same molecule, in [7], the call was inactive.
In the case of `O=C1CCCCCCCCCCC1`, the outcome in experiment [1], in experiment [2], in experiment [3], in experiment [9] and in experiment [6] was inactive. Also, in [4], the AC50 was 21.2 µM (active).
Take `Nc1nc(N)nc(-c2ccccc2)n1`: the molecule was called inactive in experiment [1], in experiment [2], in [3], in experiment [9], in [4] and in experiment [7].
As for `COC(=O)[C@H](Cc1ccccc1)NC(=O)[C@@H](N)CC(=O)O` (H-Asp-Phe-OMe), the outcome in experiment [1], in experiment [2], in experiment [3], in experiment [4] and in [6] was inactive.
For `CCc1occc(=O)c1O`, the outcome in experiment [1], in experiment [2], in experiment [3] and in experiment [4] was inactive.
On to `C=C[C@@]1(C)CC(=O)[C@]2(O)[C@@]3(C)[C@@H](O)CCC(C)(C)[C@@H]3[C@H](O)[C@H](OC(C)=O)[C@@]2(C)O1`, for which the outcome in experiment [1], in [2], in experiment [3] and in experiment [6] was inactive. Further, the AC50 in experiment [4] was 2.1 µM (active).
With `CCCC1CCCC(=O)O1` (configuration not stated), the call in experiment [1], in experiment [2], in [3], in experiment [9], in experiment [4] and in experiment [6] was inactive. Also, the molecule was classed as inactive in [7].
In the case of `CO[Si](C)(C)OC`, the molecule was called inactive in experiment [1], in experiment [2], in experiment [3], in [9], in [4] and in [6]. Besides, the outcome in experiment [7] and in [8] was inactive.
For the molecule `CC1=CC=C(C(C)C)CC1`, the molecule was classed as inactive in experiment [1], in [2], in experiment [3], in [9], in [4] and in experiment [6]. In experiment [7], the result was inactive.
`CC(C)(c1ccccc1)c1ccc(Nc2ccc(C(C)(C)c3ccccc3)cc2)cc1`: the result in experiment [1], in experiment [2], in [3], in experiment [9], in experiment [4] and in experiment [6] was inactive. The outcome in experiment [7] was inactive.
Take `O=C(O)c1cc(O)c2ccccc2c1O`: the outcome in experiment [1], in experiment [4], in [5] and in experiment [6] was inactive. The values for the AC50 in [2] and in experiment [3] were 51.6 µM (active) and 33.4 µM (active), respectively.
In the case of `CC1=CCC(C(C)C)C=C1` (configuration not stated), the outcome in experiment [1], in experiment [2], in [3], in experiment [4] and in [6] was inactive.
With `c1ccc2c(c1)[nH]c1ccccc12`, the outcome in experiment [1], in experiment [2], in experiment [3], in [9], in [4] and in [6] was inactive. Besides, the molecule was called inactive in experiment [7].
In the case of `CC1=NN(c2ccc(S(=O)(=O)O)cc2)C(=O)C1N=Nc1ccccc1` (configuration not stated), the molecule was classed as inactive in [1], in experiment [2], in experiment [3], in [4] and in experiment [6].
On to `CCC(C)c1ccccc1` (configuration not stated), for which the molecule was called inactive in experiment [1], in experiment [2], in experiment [3], in [6] and in experiment [7].
For `CC1CCC(C(C)(C)S)C(=O)C1` (configuration not stated), the call in [1], in experiment [2], in experiment [3], in experiment [4], in experiment [6] and in [7] was inactive. Besides, the result in experiment [8] was inactive.
Consider `C=C(C)C1CC=C(C)CC1` (configuration not stated), for which the molecule was classed as inactive in [1], in [2], in experiment [3], in experiment [4] and in [8].
Consider `CN(C)c1ccc2nc3ccc(=[N+](C)C)cc-3sc2c1`, for which the molecule was called inactive in experiment [1], in [2], in experiment [3], in experiment [4], in experiment [6] and in [7].
